Rows were chosen to be rich in hits. Some 5.8% of all compounds tested hit in one or more screens of this group.
MCF10A rerep – DNA re-replication induction in MCF 10a cells; 350,000 compounds, 2.9% hits; MCF 10A DNA re-replication, Hoechst nuclear intensity, 48 h; AID 624296; Potency, µM (top dose mostly 46.1 µM), without a hit: at the top dose activity, positive = re-replication, most hits filed as activators; also: % of control where 0% means no effect; nearly all actives have a fitted effect of over 50% in size
12-LOX inh – inhibitors of human 12S-lipoxygenase ALOX12; Potency, µM (highest dose often 108 µM), for the others: top-dose activity change, negative = inhibition, actives largely listed as inhibitors; purified 12hLO, xylenol orange hydroperoxide absorbance; 580,000 compounds, 1.1% hits; also: % is scaled to controls: 0 for no effect and ±100 for the full control effect
Target sequence (P18054 whole entry, looked up): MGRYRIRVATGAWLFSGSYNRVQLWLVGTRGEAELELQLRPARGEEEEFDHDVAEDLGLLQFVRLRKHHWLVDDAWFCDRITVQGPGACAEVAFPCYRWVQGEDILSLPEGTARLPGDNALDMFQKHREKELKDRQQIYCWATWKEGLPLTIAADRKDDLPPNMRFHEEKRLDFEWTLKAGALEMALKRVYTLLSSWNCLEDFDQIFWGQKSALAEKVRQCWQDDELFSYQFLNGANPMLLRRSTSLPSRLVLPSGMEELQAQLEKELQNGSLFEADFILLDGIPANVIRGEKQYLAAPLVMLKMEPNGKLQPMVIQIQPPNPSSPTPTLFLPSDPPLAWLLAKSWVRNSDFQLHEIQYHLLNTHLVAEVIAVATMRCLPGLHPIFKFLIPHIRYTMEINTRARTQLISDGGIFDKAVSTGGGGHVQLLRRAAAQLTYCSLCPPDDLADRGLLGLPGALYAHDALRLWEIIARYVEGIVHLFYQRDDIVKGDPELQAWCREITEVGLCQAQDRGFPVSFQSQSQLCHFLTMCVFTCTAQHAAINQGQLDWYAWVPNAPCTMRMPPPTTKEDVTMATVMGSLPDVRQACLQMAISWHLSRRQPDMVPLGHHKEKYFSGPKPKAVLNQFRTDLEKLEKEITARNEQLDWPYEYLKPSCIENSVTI
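Hydroperoxide product was detected by ferrous iron/xylenol orange as the 573 to 405 nm absorbance ratio. Arachidonic acid at 40 uM (final) was turned over for 30 min at room temperature by 150 nM human 12hLO, pH 7.0 Hepes buffer, after 15 min compound preincubation.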
SW480 rereplic – induces DNA re-replication in SW480 colon adenocarcinoma cells | SW480 DNA re-replication, Hoechst DNA content imaging, 48 h | Potency, µM (top dose mostly 46.1 µM), for inactives: at the top dose re-replication activation, usual class: activators | 340,000 compounds, 1.8% hits; also: % of control where 0% means no effect; nearly all actives have a fitted effect of over 55% in size
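Compounds, transferred as 23 nL by pin tool, were incubated with cells for 48 hr; DNA content per nucleus was then quantified by Hoechst staining and fluorescence plate imaging.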
PINK1 modulator – PINK1 expression modulation; PINK1 immunofluorescence, high-content cytometry, 24 h; Potency, µM (highest dose often 76.6 µM), inactives show top-dose activation (PINK1 increase), usual class: activators; 410,000 compounds, 0.2% hits; AID 624263; active = well fitted activation curve with a large enough effect; inconclusive = small, poorly fitted or top-dose-only effect; cell line not stated here; also: % of control where 0% means no effect; nearly all actives have a fitted effect of over 65% in size
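Readout is PINK1 immunofluorescence, quantified alongside mitochondrial, cell and nuclear markers by laser-scanning microplate cytometry. Cells from a stable line were exposed to compound titrations (5 concentrations) for 24 hours, with CCCP controls.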
KB-3-1 cytotox – kills parental KB-3-1 adenocarcinoma cells. KB-3-1 viability, CellTiter-Glo ATP luminescence, 72 h. Potency, µM (titrated, usually from 46.1 µM), hits mostly cytotoxic. 400,000 compounds, 1.4% hits; also: % is scaled to controls: 0 for no effect and ±100 for the full control effect; nearly all actives have a fitted effect of over 60% in size
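Cytotoxicity measured as CellTiter-Glo luminescence after 72 h at 37 C. Compound titrations were pinned onto drug-naive KB-3-1 parental adenocarcinoma cells grown in DMEM with 10% FBS, and normalized data fitted to concentration-response curves.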
KB-V1 MDR tox – KB-V1 MDR subline cytotoxicity; KB-V1 MDR cells viability, CellTiter-Glo, 72 h; Potency, µM (top dose mostly 46.1 µM), hits mostly cytotoxic; 400,000 compounds, 3.4% hits; also: % is scaled to controls: 0 for no effect and ±100 for the full control effect; nearly all actives have a fitted effect of over 60% in size
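Cells of the MDR subline KB-V1 are plated, dosed with compound at multiple concentrations, and incubated 72 h at 37 degrees C; CellTiter-Glo is then added and luminescence read after 10 min.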
* = called active by the depositor; i = inactive; ? = inconclusive; · = no result shown; ! = not active in a repeat; [ ] = another dose, or the depositor's remark. Unless noted, calls follow the shape of the dose curve; as a rule, active = well fitted curve in the direction sought with a large enough effect; inconclusive = small, poorly fitted or top-dose-only effect, or another doubt; inactive = no such curve, though single readings can be large; an effect the other way counts as inactive or inconclusive. Potency is read from the fitted curve at half-maximal effect.

SMILES | MCF10A rerep | 12-LOX inh | SW480 rereplic | PINK1 modulator | KB-3-1 cytotox | KB-V1 MDR tox
CCc1noc(CC2CCOC3(CCN(S(=O)(=O)c4cccc(Cl)c4)CC3)C2)n1 (stereo unspecified) | · | 10% | · | · | · | ·
CCOc1ccc(NC(=O)c2cc3n(n2)C(C(F)(F)F)CC(c2ccco2)N3)cc1 (stereo unspecified) | ? | 4% | -14% | 1% | i | i
O=C(O)c1cccc(NS(=O)(=O)c2ccc3c(c2)C(=O)c2ccccc2C3=O)c1 | 8% | -22% | -4% | 0% | i | i
O=C(O)c1cccc(NC2=C(N3CCOCC3)C(=O)c3ccccc3C2=O)c1 | 12% | -8% | ? | -1% | i | i
O=C1N(Cc2ccccc2F)c2ccccc2C12OCCCO2 | -2% | 2% | 1% | 3%[38.3 µM] | i | i
CN(CC(=O)Nc1ccccc1Br)C(=O)CNC(=O)c1cccs1 | 14% | 2% | 0% | 3% | i | i
COc1ccc(NC(=O)C2=C(C)NC(=O)NC2c2cccc(OCc3ccccc3)c2)cc1 (stereo unspecified) | · | -10% | · | · | · | ·
COc1cc(/C=N/NC(=O)c2ccc(-c3ccccc3)cc2)cc(OC)c1OC | 21% | -7% | 9.2µM* | 3% | i | i
COC(C(=O)N/N=C(\C)CC(C)(C)c1ccccc1)c1ccccc1 (stereo unspecified) | · | 6% | · | · | · | ·
C=CCC1(O)CC(C)N(C)CC1C (stereo unspecified) | · | 31% | · | · | · | ·
COc1ccc(C(=O)c2nc3c(n2O)CCCC3)cc1OC | -1% | 8.9µM* | -2% | 4% | i | i
N#Cc1ccc(Oc2cccc3ccccc23)cc1C#N | · | -7% | · | · | · | ·
Cc1nnc(SC(C)C(=O)Nc2ccc(F)c(Cl)c2)n1C (stereo unspecified) | · | -3% | · | · | · | ·
O=C(/C=C/c1ccccc1)C1=C(O)C(=O)N(CCO)C1c1ccc2c(c1)OCO2 (stereo unspecified) | -11% | 7.9µM* | -12% | 0% | i | i
O=S(=O)(c1ccc(Cl)cc1)N1CCCC(c2nc(-c3ccc(F)cc3)no2)C1 (stereo unspecified) | 6% | -28% | 12%[9.22 µM] | 5% | i | i
COc1ccc(N2CCCS2(=O)=O)cc1NS(=O)(=O)c1ccc(F)c(C)c1 | · | 4% | · | · | · | ·
CCCC1S/C(=N/N=C/c2ccc(OC)cc2)N(Cc2ccccc2)C1=O (stereo unspecified) | ? | 23% | -3%[9.22 µM] | -1% | i | i
CN(C)c1nccc(N(Cc2ccccc2)Cc2ccccc2)c1C#N | ? | 3.2µM* | -3% | 13% | ? | 13µM*
Clc1cccc(COc2cccc(-n3cnnn3)c2)c1 | · | -3% | · | · | · | ·
O=C1NC(=S)SC1=Cc1ccc(Cl)cc1 | 9.2µM* | 22µM* | ? | ? | i | i
Cc1ccc(C(=O)NC(=S)NCc2ccccc2)cc1 | 14% | 10µM* | 0% | 0% | i | i
Cc1ccc(C(=O)O)cc1NS(=O)(=O)c1ccc2ccccc2c1 | ? | -13% | -2% | 0% | i | i
COc1ccc(C)cc1Nc1n[n+](-c2ccccc2)c(-c2ccc(C(=O)O)cc2)s1 | 1% | 18µM* | 2% | 0% | i | i
Cc1ccc(CNC(=O)C2CC(c3cccc([N+](=O)[O-])c3)=NO2)cc1 (stereo unspecified) | 2.1µM* | 11% | ? | 3% | i | i
CC(OC(=O)c1cc(C2CC2)nn1-c1ccccc1)C(=O)Nc1ccc2c(c1)OCCO2 (stereo unspecified) | · | -13% | · | · | · | ·
SMILES | MCF10A rerep | 12-LOX inh | SW480 rereplic | PINK1 modulator | KB-3-1 cytotox | KB-V1 MDR tox
O=C(COc1ccc(S(=O)(=O)NC2CCCCC2)cc1Cl)Nc1ccc2c(c1)OCO2 | ? | -4% | 2% | 0%[38.3 µM] | ? | 10µM*
C=CCOc1c(Br)cc(CNc2ccc(NC(=O)C(C)C)c(OC)c2)cc1OC | 5.8µM* | 5% | 18µM* | 2%[38.3 µM] | ? | 4.1µM*
Cc1cc(C)cc(NC(=S)N(Cc2ccc(Cl)cc2)Cc2ccc(C(=O)O)cc2)c1 | 0% | 35µM* | -1% | 1% | i | i
CC(C)C(=O)Nc1cccc(NC(=S)NC(=O)c2ccccc2Cl)c1 | 8% | -1% | 0% | 0% | i | i
O=C(COc1ccc(Br)cc1Cl)N1CCN(c2ncccn2)CC1 | 0% | 189% | -4% | 0% | i | i
Cc1cc(C)c2nc(NNC(=O)c3ccc(S(=O)(=O)N4CCCCC4)cc3)sc2c1 | ? | 10µM* | ? | 4% | ? | i
CCCC(=O)N1CCN(c2nc3ccc(Br)cc3s2)CC1 | ? | -10% | 23% | 0% | ? | i
O=C1/C(=C/c2cccc([N+](=O)[O-])c2)CCOc2ccc(F)cc21 | · | -15% | · | · | · | ·
CC(=O)/C=C/n1c(=S)oc2ccccc21 | 3.3µM* | -3% | 4% | 23% | ? | 16µM*
Fc1cccc(COc2ccc(-c3nnco3)cc2)c1 | · | 10% | · | · | · | ·
Cc1ccc(-n2c(SCC(=O)NCc3ccco3)nnc2-c2cccnc2)c(C)c1 | 8% | 0% | 20% | -4% | i | 21µM*
CN(C)c1ccc(NC(=O)c2ccc3c(c2)nnn3C)cc1 | ? | 1% | 16µM* | 3% | i | i
COC(=O)c1cc(-c2cc(OC)ccc2OC)nc2c1c(=O)n(C)c(=O)n2Cc1ccccc1 | 6.5µM* | ? | 2.3µM* | 3% | i | ?
CCc1ccc(-c2nnn(CC(=O)N(CC)Cc3ccc(Cl)s3)n2)cc1 | · | 55% | · | · | · | ·
COc1ccc(NC(=O)c2cc3cc(OC)ccc3oc2=O)cc1 | -9% | 7% | -3% | 25µM* | i | i
COc1ccc(CN(C)C(=O)C2(c3ccc(Cl)cc3)CCOCC2)cc1 | · | 4%[6.33 µM] | · | · | · | ·
Cc1cccc(N2CCN(C(=O)c3ccncc3)CC2C)c1 (stereo unspecified) | 19% | 49% | ? | 5% | ? | i
COc1ccc(CCNc2ncnc3c2cnn3-c2cccc(Cl)c2)cc1 | · | 40µM* | · | 5% | i | i
O=C(O)c1cccc(NCc2ccc(Cl)cc2Cl)c1 | · | -5% | · | · | · | ·
Cc1noc(C)c1S(=O)(=O)N1CC(N(Cc2cccnc2)CC(C)C)C1 | · | 67% | · | · | · | ·
COc1ccc2oc(=O)c(C(=O)NCc3ccc(C)cc3)cc2c1 | 11% | ? | -8% | 4% | i | i
CC(=O)N1CCC2(CC1)CC(=O)c1cc(OCC(=O)N3CCOCC3)ccc1O2 | 7% | -19% | 21µM* | 0% | i | i
CN1CC(=O)N(C2CCCNC2)Cc2c(NCc3ccc4c(c3)OCO4)ncnc21 (stereo unspecified) | · | 4.5µM* | · | · | · | ·
Nc1c(Cl)ncnc1N/N=C/c1ccc2ccccc2n1 | 21µM* | ? | 0.26µM* | 2% | 21µM* | i
CCCn1nc(NC(=O)COC)c2cc3cccc(C)c3nc21 | 10% | 2% | 3% | 1% | i | i
O=C(c1cccc(Cl)c1)N1CCN(C(=O)c2ccccc2F)CC1 | -2% | 10% | -9% | 0% | i | i
